The nature of assay [1]: AP1 Signaling Pathway (AID 357; active = well fitted curve in either direction with a large enough effect, not every such curve was filed as active; also: % is scaled to controls: 0 for no effect and ±100 for the full control effect). To be noted: ME-180 AP-1-bla reporter, EGF-induced, beta-lactamase ratio, 5 h; at 17.2 µM (top of the series) unless noted. The essentials: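 ME-180 cells with beta-lactamase reporter under AP-1 response element, stimulated with EC50 EGF; compounds tested in titration series, 5 h at 37 °C. CCF4 substrate added 2.5 h at room temperature; 460/530 nm emission ratio gave %activity and AC50.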

Assay [2] is described as follows: Stat Signaling Pathway (AID 446; active = well fitted curve in either direction with a large enough effect, not every such curve was filed as active;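 also: ME-180 cervical cancer cells given 40 pM IL-6 alongside compound; SIE-controlled beta-lactamase reporter measured as 460/530 nm FRET emission ratio; % is scaled to controls: 0 for no effect and ±100 for the full control effect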). Summed up:
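FRET read-out (405 nm excitation, 460/530 nm emission) of a beta-lactamase reporter under a STAT-inducible element in ME-180 cervical carcinoma cells. Cells with compound receive 40 pM IL-6 for 5 h. Values are normalised to AC90 stimulation and AC90 JAK-inhibitor controls.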

For assay [3], the target named is Glucocorticoid receptor (Homo sapiens) (UniProt P04150). Description: GR-GFP Redistribution (AID 450;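 active = compounds whose dose series gives a full or clear partial fitted curve of increased nuclear translocation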; also: potency is read from the fitted curve at half-maximal effect). To be noted: U2OS GR-GFP nuclear translocation, laser cytometry, 2 h.
Glucocorticoid receptor (Homo sapiens), sequence (P04150 whole entry, looked up, the tested form may be a part): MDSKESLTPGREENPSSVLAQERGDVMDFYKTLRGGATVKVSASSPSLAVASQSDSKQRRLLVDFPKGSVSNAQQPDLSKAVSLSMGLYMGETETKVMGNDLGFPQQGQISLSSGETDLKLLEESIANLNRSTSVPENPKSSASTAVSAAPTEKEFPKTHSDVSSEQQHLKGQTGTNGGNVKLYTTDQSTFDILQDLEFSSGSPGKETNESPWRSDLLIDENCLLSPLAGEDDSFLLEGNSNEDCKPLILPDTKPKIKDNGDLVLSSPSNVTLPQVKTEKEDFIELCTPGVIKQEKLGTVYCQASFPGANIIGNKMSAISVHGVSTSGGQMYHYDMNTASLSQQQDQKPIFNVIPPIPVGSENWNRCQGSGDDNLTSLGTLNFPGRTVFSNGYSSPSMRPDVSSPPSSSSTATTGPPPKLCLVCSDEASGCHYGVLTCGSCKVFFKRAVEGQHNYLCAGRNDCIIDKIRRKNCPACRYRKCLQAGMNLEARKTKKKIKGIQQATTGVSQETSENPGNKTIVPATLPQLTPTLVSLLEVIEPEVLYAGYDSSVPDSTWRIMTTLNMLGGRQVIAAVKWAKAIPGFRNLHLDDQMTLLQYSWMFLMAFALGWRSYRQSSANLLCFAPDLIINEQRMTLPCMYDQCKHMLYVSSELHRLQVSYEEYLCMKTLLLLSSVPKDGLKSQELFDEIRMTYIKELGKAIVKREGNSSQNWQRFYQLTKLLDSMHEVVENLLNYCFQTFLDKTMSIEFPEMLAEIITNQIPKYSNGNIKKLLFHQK
Assay [4] is described as follows: NFAT Signaling Pathway (AID 444; active = well fitted curve in either direction with a large enough effect, not every such curve was filed as active;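 also: carbachol stimulus at about its EC50 of 1 µM final; % is scaled to controls: 0 for no effect and ±100 for the full control effect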). To be noted: Jurkat NFAT-bla M1, carbachol, beta-lactamase ratio, 5 h; at 17.2 µM (top of the series) unless noted. The essentials: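 Jurkat cells carrying an NFAT-driven β-lactamase reporter and co-transfected muscarinic M1 receptor were treated with compound plus carbachol (1 uM final, an EC50 level) for 5 h at 37 °C. CCF4 loading followed for 1 h at RT; 460/530 nm ratio gave %activity.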

The target in assay [5] is Glucocorticoid receptor (Homo sapiens) (UniProt P04150). Description: GR-EFC Redistribution (AID 451; calls by dose curve; also: potency is read from the fitted curve at half-maximal effect). To be noted: CHO-K1 GR-EFC translocation, beta-gal luminescence, 2 h. The essentials:
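CHO-K1 cells stably expressing nuclear-localized β-gal enzyme acceptor and GR fused C-terminally to the enzyme donor fragment; ligand-driven nuclear translocation restores β-gal by complementation. Compounds titrated up to 46 uM final, 2 h at 37 °C; luminescence read.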

The target in assay [6] is Mitogen-activated protein kinase 10 (Mus musculus) (UniProt Q61831). Description: JNK3 AlphaScreen Assay (AID 530; active = well fitted curve in either direction with a large enough effect, not every such curve was filed as active;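 also: kinase came from lysate of stimulated human HepG2 cells; signal reports phosphorylation of biotinylated GST-cJun 1-79 at Ser73 with 10 µM ATP; % is scaled to controls: 0 for no effect and ±100 for the full control effect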). The essentials: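 Phosphorylation of biotinylated GST-cJun(1-79) at Ser73 is measured by AlphaScreen proximity luminescence. Enzyme is JNK3 in HepG2 lysates activated with interleukin-1beta and tumor necrosis factor alpha; ATP is 10 uM final.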
For orientation: Bead proximity is the source of the signal in Alpha formats.

Assay [7] has as its target 3',5'-cyclic-AMP phosphodiesterase 4B (Homo sapiens) (UniProt Q07343). Description: qHTS Assay for Inhibitors of PDE-IV (AID 607; active = well fitted activation curve with a large enough effect in the main read-out, with a control signal flat, not every such curve was filed as active; also: % of control where 0% means no effect). The essentials: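 Cell-based read-out of cAMP via a modified cyclic nucleotide-gated channel and membrane potential dye (535/590 nm) in HEK293 cells expressing PDE4 endogenously. Compounds tested up to 22.9 uM final; 100 uM RO 20-1724 reference.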
In general terms: In qHTS, concentration-response curves come from the screen itself.

Assay [8] concerns the target Guanine nucleotide-binding protein G(i) subunit alpha-1 (Homo sapiens) (UniProt P63096). Description: qHTS Assay for Inhibitors of RGS12 GoLoco Motif Activity (Green Fluorophore) (AID 879).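 Also: 0% = labeled peptide with Gαi1 and full inhibition = labeled peptide alone without protein; negative values mean loss of peptide binding seen as reduced polarization.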 The essentials:
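A drop in FITC polarization marked displacement of the FITC-tagged RGS12 GoLoco peptide (10 nM) from Gαi1 (50 nM). Compounds were incubated 10 min at room temperature in Tris pH 7.5 buffer containing 150 mM NaCl, 0.1 mM GDP and 0.05% NP40; unlabeled peptide titration served as control.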

Assay [9] is described as follows: qHTS Assay for Identification of Small Molecule Agonists for Thrombopoietin (TPO) Signaling Pathway (AID 917). Also: % is scaled to controls: 0 for no effect and ±100 for the full control effect. Summed up:
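First, Ba/F3 cells with human TPO receptor were held overnight without IL-3. Next, compounds and TPO (26 pM final) were added. After 24 hrs at 37 C, luciferase detection reagent was added and luminescence measured following 10 min at room temperature.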

Assay [10] has as its target Muscarinic acetylcholine receptor M1 (Rattus norvegicus) (UniProt P08482). Description: qHTS Assay for Antagonists of Acetylcholine Muscarinic M1 Receptor: Measurement of IP-One Response (AID 944). Also: nearly all actives have a fitted effect of over 75% in size. The essentials: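 Antagonist mode with rat M1 receptor transfected into CHO cells. Compound is added first for 10 min, carbachol at its EC80 follows for 30 min, and lysis reagents then allow TR-FRET detection of accumulated IP1.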

For assay [11], the target named is Pyruvate kinase (Leishmania mexicana) (UniProt Q27686). Description: qHTS Validation Assay for Inhibitors of Leishmania Mexicana Pyruvate Kinase (AID 945).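 Also: 0% = DMSO only neutral control wells.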 The essentials: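 Eight-point qHTS titrations in triplicate, data normalized to DMSO neutral control. Reaction: 0.2 nM LmPYK E451W mutant, 0.5 mM PEP, 0.1 mM ADP, 7 mM MgCl2, pH 7.2, one hour at room temperature; luminescent ATP detection.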
Pyruvate kinase (Leishmania mexicana), sequence (Q27686 2-499 E452W): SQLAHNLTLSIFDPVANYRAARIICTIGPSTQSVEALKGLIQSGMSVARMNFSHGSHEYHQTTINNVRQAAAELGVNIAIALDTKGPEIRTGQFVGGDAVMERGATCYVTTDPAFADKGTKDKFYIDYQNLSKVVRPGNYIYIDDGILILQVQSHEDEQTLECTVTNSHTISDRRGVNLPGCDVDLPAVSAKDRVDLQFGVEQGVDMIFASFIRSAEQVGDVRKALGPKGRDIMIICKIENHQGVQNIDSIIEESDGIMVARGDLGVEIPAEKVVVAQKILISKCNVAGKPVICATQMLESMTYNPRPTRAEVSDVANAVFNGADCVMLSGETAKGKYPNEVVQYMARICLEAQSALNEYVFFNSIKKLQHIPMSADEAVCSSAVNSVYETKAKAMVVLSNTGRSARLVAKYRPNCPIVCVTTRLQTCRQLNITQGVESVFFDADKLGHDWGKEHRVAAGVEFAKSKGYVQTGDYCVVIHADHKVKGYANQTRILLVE

Assay [12] concerns the target Pyruvate kinase PKM (Homo sapiens) (UniProt P14618). Description: qHTS Assay for Activators of Human Muscle Pyruvate Kinase (AID 954; active = well fitted curve in the direction sought with a large enough effect, not every such curve was filed as active;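 also: 0% = uninhibited enzyme and -100% = no enzyme or full thiadiazolimine inhibition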). The essentials: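 ATP production by PKM2 detected via luciferase luminescence after 1 h room-temperature reaction (0.1 nM enzyme, PEP at Km 0.5 mM, ADP 0.1 mM, pH 7.2 imidazole buffer). Inhibition scaled to no-enzyme control; activation referenced to 0.3 nM enzyme wells.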

Assay [13] has as its target Alpha-galactosidase (Coffea arabica) (UniProt Q42656). Description: Counterscreen for Glucocerebrosidase Inhibitors: qHTS Assay for Coffee Bean alpha-Galactosidase at pH 4.5 (AID 957).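 Also: plate controls were enzyme alone for no effect and no enzyme for full effect.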 Summed up:
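Enzyme is added first (2 nM final), then compounds titrated from 0.7 nM to 77 uM, then 80 uM 4-methylumbelliferyl alpha-D-galactopyranoside; after 20 min at room temperature a pH 10 NaOH/glycine stop precedes fluorescence reading at 365/440 nm.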
A general note: Counterscreens check selectivity or assay interference.

Assay [14] deals with Alpha-galactosidase A (Homo sapiens) (UniProt P06280). Description: Counterscreen for Glucocerebrosidase Inhibitors: qHTS Assay for Human alpha-Galactosidase at pH 4.5 (AID 992). Also: 0% is about no effect. Summed up: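 Fluorogenic 1536-well qHTS at pH 4.5 (citrate, Tween-20): 2 nM enzyme, 80 uM 4-MU-alpha-galactoside, 20 min room temperature, NaOH/glycine stop. Titration 0.7 nM to 77 uM, data normalized to no-enzyme and full-activity controls, Hill-fitted AC50.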
Alpha-galactosidase A (Homo sapiens), sequence (P06280 whole entry, looked up): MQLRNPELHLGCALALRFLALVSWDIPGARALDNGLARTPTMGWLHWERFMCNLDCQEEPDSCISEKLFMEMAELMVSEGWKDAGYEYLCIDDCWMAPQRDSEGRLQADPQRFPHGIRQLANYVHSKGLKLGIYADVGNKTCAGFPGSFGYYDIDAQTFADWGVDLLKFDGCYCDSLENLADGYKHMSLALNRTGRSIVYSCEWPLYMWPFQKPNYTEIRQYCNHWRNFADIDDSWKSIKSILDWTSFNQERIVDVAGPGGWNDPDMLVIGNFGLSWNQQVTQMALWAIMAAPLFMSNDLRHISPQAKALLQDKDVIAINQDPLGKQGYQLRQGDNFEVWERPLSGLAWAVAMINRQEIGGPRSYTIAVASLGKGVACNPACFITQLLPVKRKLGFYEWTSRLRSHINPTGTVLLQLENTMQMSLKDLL

Assay [15] addresses alpha-glucosidase (Oryza sativa, rice) (UniProt Q653V4). Description: Counterscreen for Glucocerebrosidase Inhibitors: qHTS Assay for Rice alpha-Glucosidase at pH 5.0 (AID 997).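 Also: 0% = full activity with enzyme and -100% = basal without enzyme.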 Summed up: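 Endpoint fluorogenic assay at pH 5.0: compounds (0.7 nM to 77 uM) titrated against 4 nM rice enzyme and 400 uM 4-MU-alpha-glucoside for 20 min at room temperature; NaOH/glycine stop, read ex 365/em 440 nm, Hill-fitted AC50.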

Assay [16] deals with Alpha-galactosidase (Coffea arabica) (UniProt Q42656). Description: Counterscreen for Glucocerebrosidase Inhibitors: qHTS Assay for Coffee Bean alpha-Galactosidase at pH 5.9 (AID 998).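 Also: plate controls were uninhibited enzyme for no effect and no-enzyme basal signal for full effect.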 Summed up: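 In 50 mM citric acid pH 5.9 with 0.005% Tween-20, coffee bean enzyme hydrolyses 80 uM 4-MU alpha-D-galactopyranoside over 20 min at RT. Activity is normalized to controls; AC50 comes from Hill-modelled concentration-response data.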
Alpha-galactosidase (Coffea arabica), sequence (Q42656 whole entry, looked up): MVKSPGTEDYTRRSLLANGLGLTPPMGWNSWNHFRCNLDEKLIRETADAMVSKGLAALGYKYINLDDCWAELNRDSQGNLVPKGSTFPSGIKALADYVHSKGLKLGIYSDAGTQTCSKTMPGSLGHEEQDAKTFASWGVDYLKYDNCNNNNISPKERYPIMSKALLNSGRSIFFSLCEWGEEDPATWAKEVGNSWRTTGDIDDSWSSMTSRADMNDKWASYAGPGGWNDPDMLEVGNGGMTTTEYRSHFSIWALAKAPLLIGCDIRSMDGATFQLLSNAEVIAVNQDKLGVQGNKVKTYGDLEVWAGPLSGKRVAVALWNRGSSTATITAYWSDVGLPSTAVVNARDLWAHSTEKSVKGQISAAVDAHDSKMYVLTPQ

Assay [17] in a line: qHTS Assay for Identification of Small Molecule Antagonists for NFkB Signaling Pathway (AID 895; active = well fitted inhibition curve with a large enough effect in the signal ratio, with a control signal flat, not every such curve was filed as active; the % refers to the signal ratio; also: % is scaled to controls: 0 for no effect and ±100 for the full control effect). The essentials: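 NFkB-bla ME-180 cervical carcinoma cells with beta-lactamase reporter under NFkB response element; compounds added, then TNF alpha at 10 pM final (EC50), 5 h at 37 C. LiveBLAzer substrate 2 h, room temperature; emission 460/530 nm at 405 nm excitation.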
In assay [18] the target is Muscarinic acetylcholine receptor M1 (Rattus norvegicus) (UniProt P08482). Description: qHTS Assay for Antagonists of Acetylcholine Muscarinic M1 Receptor: Kinetic Measurement of Intracellular Calcium Response (AID 943).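 Also: Fluo-4 calcium signal as peak divided by basal fluorescence over 4 min; nearly all actives have a fitted effect of over 75% in size.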 Summed up: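 Antagonism is measured as inhibition of the carbachol-evoked calcium rise in CHO cells transfected with rat M1. Cells are dye-loaded, exposed to compound for 10 min, then stimulated with 100 nM carbachol (EC80).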
Muscarinic acetylcholine receptor M1 (Rattus norvegicus), sequence (P08482 whole entry, looked up): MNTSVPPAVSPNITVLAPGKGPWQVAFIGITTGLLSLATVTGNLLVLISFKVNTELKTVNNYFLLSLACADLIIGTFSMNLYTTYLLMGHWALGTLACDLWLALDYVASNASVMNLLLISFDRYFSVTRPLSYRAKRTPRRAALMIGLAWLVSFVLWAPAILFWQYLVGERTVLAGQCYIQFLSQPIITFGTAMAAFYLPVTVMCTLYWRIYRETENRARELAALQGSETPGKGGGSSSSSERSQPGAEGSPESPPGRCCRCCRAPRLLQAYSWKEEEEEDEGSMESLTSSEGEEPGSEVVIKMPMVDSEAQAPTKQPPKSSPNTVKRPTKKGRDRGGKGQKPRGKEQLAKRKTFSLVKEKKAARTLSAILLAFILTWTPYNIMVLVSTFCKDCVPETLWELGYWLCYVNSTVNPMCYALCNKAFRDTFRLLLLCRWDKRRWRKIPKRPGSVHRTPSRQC

Assay [19] concerns the target Cytochrome P450 2D6 (Homo sapiens) (UniProt P10635). Description: qHTS Assay for Inhibitors and Substrates of Cytochrome P450 2D6 (AID 891). Also: potency is read from the fitted curve at half-maximal effect; nearly all actives have a fitted effect of over 60% in size. Summed up:
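Luminescent read-out of luciferin formed by 5 nM human CYP2D6 demethylating 30 uM Luciferin-ME EGE (Km level) over 60 min at room temperature after NADPH regeneration addition. Data normalized to full inhibition by 1.43 uM quinidine.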

Unmarked numbers belong to inactive results. Records with an inconclusive call do not appear. The source made the active and inactive calls. Unless noted, calls follow the shape of the dose curve; as a rule, active = well fitted curve in the direction sought with a large enough effect; inconclusive = small, poorly fitted or top-dose-only effect, or another doubt; inactive = no such curve, though single readings can be large; an effect the other way counts as inactive or inconclusive.

Pyruvate kinase PKM (Homo sapiens), sequence (P14618 whole entry, looked up): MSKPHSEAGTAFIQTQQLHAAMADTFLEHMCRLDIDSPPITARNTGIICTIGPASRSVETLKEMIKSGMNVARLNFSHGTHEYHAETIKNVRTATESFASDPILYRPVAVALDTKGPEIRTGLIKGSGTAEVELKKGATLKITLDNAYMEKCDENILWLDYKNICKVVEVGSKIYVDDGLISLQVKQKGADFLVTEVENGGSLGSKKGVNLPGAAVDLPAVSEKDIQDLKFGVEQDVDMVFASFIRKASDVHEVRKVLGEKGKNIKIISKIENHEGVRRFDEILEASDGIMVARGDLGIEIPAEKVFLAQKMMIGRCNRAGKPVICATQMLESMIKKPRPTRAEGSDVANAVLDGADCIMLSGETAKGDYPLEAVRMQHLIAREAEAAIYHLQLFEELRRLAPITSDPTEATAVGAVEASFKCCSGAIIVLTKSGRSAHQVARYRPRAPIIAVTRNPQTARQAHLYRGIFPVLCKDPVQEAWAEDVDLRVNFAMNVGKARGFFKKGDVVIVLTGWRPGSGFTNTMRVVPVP
3',5'-cyclic-AMP phosphodiesterase 4B (Homo sapiens), sequence (Q07343 whole entry, looked up): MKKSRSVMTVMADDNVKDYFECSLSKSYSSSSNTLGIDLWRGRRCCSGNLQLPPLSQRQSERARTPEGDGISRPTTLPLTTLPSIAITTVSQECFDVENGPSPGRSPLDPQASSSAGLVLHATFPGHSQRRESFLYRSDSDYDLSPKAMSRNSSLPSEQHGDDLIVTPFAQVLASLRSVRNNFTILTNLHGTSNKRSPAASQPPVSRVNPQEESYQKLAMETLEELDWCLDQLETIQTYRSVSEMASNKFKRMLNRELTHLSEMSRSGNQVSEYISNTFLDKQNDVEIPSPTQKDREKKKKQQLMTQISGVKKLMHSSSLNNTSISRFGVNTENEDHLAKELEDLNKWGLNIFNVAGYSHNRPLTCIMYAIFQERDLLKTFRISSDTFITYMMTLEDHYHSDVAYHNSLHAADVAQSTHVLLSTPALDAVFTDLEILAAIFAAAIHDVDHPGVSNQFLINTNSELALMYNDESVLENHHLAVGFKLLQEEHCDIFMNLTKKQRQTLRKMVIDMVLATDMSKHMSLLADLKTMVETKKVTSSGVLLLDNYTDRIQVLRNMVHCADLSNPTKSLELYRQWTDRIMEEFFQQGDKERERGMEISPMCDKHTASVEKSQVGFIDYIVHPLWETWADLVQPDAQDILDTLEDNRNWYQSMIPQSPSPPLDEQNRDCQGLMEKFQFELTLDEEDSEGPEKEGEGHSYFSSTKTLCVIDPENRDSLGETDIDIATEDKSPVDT
Guanine nucleotide-binding protein G(i) subunit alpha-1 (Homo sapiens), sequence (P63096 whole entry, looked up): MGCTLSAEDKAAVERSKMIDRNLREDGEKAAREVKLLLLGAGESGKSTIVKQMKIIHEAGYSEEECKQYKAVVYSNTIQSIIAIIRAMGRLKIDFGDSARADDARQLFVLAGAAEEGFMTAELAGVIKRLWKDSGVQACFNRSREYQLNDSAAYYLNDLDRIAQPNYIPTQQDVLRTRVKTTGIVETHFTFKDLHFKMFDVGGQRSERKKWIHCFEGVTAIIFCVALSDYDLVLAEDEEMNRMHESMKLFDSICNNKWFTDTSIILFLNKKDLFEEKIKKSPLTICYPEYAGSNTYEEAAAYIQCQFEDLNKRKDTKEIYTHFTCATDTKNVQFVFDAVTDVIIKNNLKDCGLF
Cytochrome P450 2D6 (Homo sapiens), sequence (P10635 whole entry, looked up): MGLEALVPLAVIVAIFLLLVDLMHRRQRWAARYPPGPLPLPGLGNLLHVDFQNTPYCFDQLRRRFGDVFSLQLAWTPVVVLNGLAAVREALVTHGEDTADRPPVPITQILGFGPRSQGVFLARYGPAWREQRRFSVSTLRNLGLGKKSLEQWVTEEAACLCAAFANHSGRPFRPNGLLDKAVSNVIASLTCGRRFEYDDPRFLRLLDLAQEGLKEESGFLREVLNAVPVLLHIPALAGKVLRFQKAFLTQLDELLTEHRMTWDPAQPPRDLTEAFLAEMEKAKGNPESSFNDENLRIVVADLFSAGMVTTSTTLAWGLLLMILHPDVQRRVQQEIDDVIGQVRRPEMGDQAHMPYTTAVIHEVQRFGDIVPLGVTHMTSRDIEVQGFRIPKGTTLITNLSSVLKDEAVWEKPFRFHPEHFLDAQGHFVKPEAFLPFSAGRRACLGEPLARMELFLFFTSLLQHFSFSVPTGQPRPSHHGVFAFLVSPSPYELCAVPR

As for `O=C1C2CCN(CC2)[C@@H]1Cc1ccc2ccccc2c1O`, the activity change, negative = inhibition in assay [1] was 6.63%. The result in [2] was inactive. For the same compound, the Potency in assay [3] is more than 20.6 µM.

For `C=CCN1CC[C@@]23CCCC[C@@H]2[C@@H]1Cc1ccc(O)cc13`, the activity change, negative = inhibition was -10.4% [at 38 µM] in assay [1] and -24.3% [at 38 µM] in [4]. Besides, the Potency in assay [3] and in assay [5] was more than 46 µM in each case. The compound was called inactive in assay [6], in assay [7], in assay [9], in [12], in [13] and in assay [14]. Moreover, the result in [15] and in assay [16] was inactive. The Potency entry in assay [8], in assay [10] and in [11] was “inactive” throughout.

As to `CC(=O)[C@@H]1CC[C@@H]2[C@H]3CC[C@H]4C[C@@H](O)CC[C@]4(C)[C@@H]3C(=O)C[C@]21C`, the activity change, negative = inhibition is -0.27% [at 38 µM] in assay [1] and -2.4% [at 38 µM] in assay [4]. Also, the compound was called inactive in [2] and in assay [7].

In the case of `CCCCCCn1c(O)c(C=NC2CCN(Cc3ccccc3)CC2)c(=O)[nH]c1=O`, the activity change, negative = inhibition in assay [1] is -7.92%. In addition, the result in assay [2] was inactive. In addition, in [3], the Potency was more than 20.6 µM.

Take `CC(C)n1cc2c3c(cccc31)[C@@H]1C[C@H](C(=O)O[C@@H](C)[C@H](C)O)CN(C)[C@H]1C2`: the figures for the activity change, negative = inhibition in [1] and in assay [4] were 1.23% [at 38 µM] and -4.79% [at 38 µM], respectively. Further, the Potency in [3] and in assay [5] was more than 46 µM each time. Further, the compound was classed as inactive in assay [6], in [9], in assay [12], in assay [13], in assay [14] and in [15]. In addition, in assay [16], the call was inactive. Also, the Potency result in assay [17], in [18] and in assay [11] was “inactive” each time.

As to `O=c1[nH]c(=O)n(CCc2ccccc2)c(O)c1C=NCCN1CCNCC1`, the activity change, negative = inhibition in assay [1] is 17.3%. Also, the call in [2] was inactive. The Potency in assay [3] was more than 20.6 µM.

Turning to `COc1ccc2c(c1)[C@]13CCCC[C@@H]1[C@H](C2)N(C)CC3`, the activity change, negative = inhibition in assay [1] is 12% [at 38 µM]; in [4] it was -11.7% [at 38 µM]. For the same compound, the compound was called inactive in [2], in [7], in [12], in assay [13], in [14] and in assay [15]. Moreover, in assay [16], the compound was called inactive. For the same compound, the values for the Potency in [3], in [5] and in assay [19] were more than 46 µM, more than 46 µM and 2.51 µM (active), respectively. In addition, the Potency entry in [8] and in assay [11] was “inactive” throughout.

`CC(C)(C)c1ccc(O)c(C[N+](C)(C)C)c1`: the activity change, negative = inhibition in [1] was -0.0649% [at 7.69 µM]; in assay [4] it was -16.5% [at 7.69 µM]; in assay [6], -0.903% [at 11.4 µM]. The result in [2] and in assay [7] was inactive. The values for the Potency in assay [3] and in [5] were more than 46 µM and more than 9.22 µM, respectively.
